Source: the supplement of paper PMC10849652
Targets with a hit are over-represented here; the source holds about 7,900 in all. About 0.6% of all pairs of compound and target were hits.

What was measured:
Assay in all cases: log2 fold change, soluble protein after heating vs DMSO (PISA); higher = thermal stabilisation; K562 cells, 10 uM, 30 min; active = over 0.2 and 3.5 SD of the protein, either way, in both replicates (recomputed)
[1] = compound: CS(=O)(=O)c1ccc(-c2cnc(N)c(C(=O)Nc3ccccc3)n2)cc1
In short: (§1)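 Soluble protein was quantified by TMTpro 16plex LC-MS/MS after channel sums were equalised. It was obtained as the supernatant after 21,000xg for 90 min from pooled aliquots of K562 cells (2×10^6 cells/mL, 10 μM compound, 30 min) heated for 3 min across 48°C-58°C and extracted in PBS with 0.5% NP-40 at 4°C. Thermal stability values are relative to control samples and come from duplicates. They are given as log2 fold changes.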

crizotinib = compound: C[C@@H](Oc1cc(-c2cnn(C3CCNCC3)c2)cnc1N)c1c(Cl)ccc(F)c1Cl [crizotinib]
In short: as §1

[2] = compound: C[C@@H]1COCCN1C2=NC(=NC(=C2)C3(CC3)S(=O)(=O)C)C4=C5C=CNC5=CC=C4
In short: as §1

[3] = compound: C[C@H](C1=CC=C(C=C1)C(=O)NC2=C3C=CNC3=NC=C2)N
In short: as §1

duvelisib = compound: C[C@H](Nc1ncnc2nc[nH]c12)c1cc2cccc(Cl)c2c(=O)n1-c1ccccc1 [duvelisib]
In short: as §1

gandotinib = compound: Cc1cc(Nc2cc(CN3CCOCC3)c3nc(C)c(Cc4ccc(Cl)cc4F)n3n2)n[nH]1 [gandotinib]
In short: as §1

tozasertib = compound: Cc1cc(Nc2cc(N3CCN(C)CC3)nc(Sc3ccc(NC(=O)C4CC4)cc3)n2)n[nH]1 [tozasertib]
In short: as §1

[4] = compound: Cc1cc(SCc2sc(-c3ccc(C(F)(F)F)cc3)nc2C)ccc1OCC(=O)O
In short: as §1

doramapimod = compound: Cc1ccc(-n2nc(C(C)(C)C)cc2NC(=O)Nc2ccc(OCCN3CCOCC3)c3ccccc23)cc1 [doramapimod]
In short: as §1

ispinesib = compound: Cc1ccc(C(=O)N(CCCN)[C@@H](c2nc3cc(Cl)ccc3c(=O)n2Cc2ccccc2)C(C)C)cc1 [ispinesib]
In short: as §1

bafetinib = compound: Cc1ccc(NC(=O)c2ccc(CN3CC[C@H](N(C)C)C3)c(C(F)(F)F)c2)cc1Nc1nccc(-c2cncnc2)n1 [bafetinib]
In short: as §1

[5] = compound: Cc1cccc(CC(=O)N2CCc3c2ccc(-c2cn(C)c4ncnc(N)c24)c3F)n1
In short: as §1

nilotinib = compound: Cc1cn(-c2cc(NC(=O)c3ccc(C)c(Nc4nccc(-c5cccnc5)n4)c3)cc(C(F)(F)F)c2)cn1 [nilotinib]
In short: as §1

[6] = compound: Cc1nc(Nc2n[nH]c3c2CN(C(=O)N[C@H](CN(C)C)c2ccccc2)C3(C)C)c2sccc2n1
In short: as §1

dasatinib = compound: Cc1nc(Nc2ncc(C(=O)Nc3c(C)cccc3Cl)s2)cc(N2CCN(CCO)CC2)n1 [dasatinib]
In short: as §1

[7] = compound: Cc1ncc(-c2ccnc(Nc3ccc(S(C)(=O)=O)cc3)n2)n1C(C)C
In short: as §1

[8] = compound: Cn1cc(-c2ccc3c(c2)CCN3C(=O)Cc2cccc(C(F)(F)F)c2)c2c(N)ncnc21
In short: as §1

[9] = compound: Cn1cc(-c2ccc3nnc(C(F)(F)c4ccc5ncccc5c4)n3n2)cn1
In short: as §1

tipifarnib = compound: Cn1cncc1[C@@](N)(c1ccc(Cl)cc1)c1ccc2c(c1)c(-c1cccc(Cl)c1)cc(=O)n2C [tipifarnib]
In short: as §1

mubritinib = compound: FC(F)(F)c1ccc(/C=C/c2nc(COc3ccc(CCCCn4ccnn4)cc3)co2)cc1 [mubritinib]
In short: as §1

Measured: log2 fold change

CHMP4C (UniProt Q96CF2)
UniProt Q96CF2, sequence (Q96CF2 whole entry, looked up): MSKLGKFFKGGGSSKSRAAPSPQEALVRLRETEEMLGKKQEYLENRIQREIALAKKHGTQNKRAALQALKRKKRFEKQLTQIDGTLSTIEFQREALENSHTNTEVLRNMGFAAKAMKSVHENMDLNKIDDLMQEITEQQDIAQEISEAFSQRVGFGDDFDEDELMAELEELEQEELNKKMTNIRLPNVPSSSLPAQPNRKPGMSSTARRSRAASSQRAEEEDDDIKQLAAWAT
inactive: [1] -0.044 | crizotinib -0.007 | [2] -0.256 | [3] -0.003 | duvelisib 0.067 | gandotinib 0.073 | tozasertib -0.024 | [4] 0.03 | doramapimod -0.046 | ispinesib -0.079 | bafetinib -0.01 | [5] -0.003 | nilotinib -0.03 | [6] -0.021 | dasatinib -0.027 | [7] 0 | [8] -0.008 | [9] 0.041 | tipifarnib -0.015 | mubritinib 0.039

COX6B1 (UniProt P14854)
UniProt P14854, sequence (P14854 whole entry, looked up): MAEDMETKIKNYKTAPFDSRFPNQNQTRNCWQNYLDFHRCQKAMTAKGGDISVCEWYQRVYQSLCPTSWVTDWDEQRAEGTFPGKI
inactive: [1] -0.001 | crizotinib 0.184 | [2] 0.195 | [3] 0 | duvelisib 0.163 | gandotinib -0.027 | tozasertib 0.105 | [4] 0 | doramapimod -0.06 | ispinesib 0.226 | bafetinib -0.081 | [5] -0.023 | nilotinib -0.02 | [6] -0.01 | dasatinib 0.019 | [7] -0.027 | [8] 0.228 | tipifarnib -0.044 | mubritinib 0.054
active: [9] 0.377

CHD3 isoform 3 (UniProt Q12873)
UniProt Q12873, sequence (Q12873 whole entry, looked up): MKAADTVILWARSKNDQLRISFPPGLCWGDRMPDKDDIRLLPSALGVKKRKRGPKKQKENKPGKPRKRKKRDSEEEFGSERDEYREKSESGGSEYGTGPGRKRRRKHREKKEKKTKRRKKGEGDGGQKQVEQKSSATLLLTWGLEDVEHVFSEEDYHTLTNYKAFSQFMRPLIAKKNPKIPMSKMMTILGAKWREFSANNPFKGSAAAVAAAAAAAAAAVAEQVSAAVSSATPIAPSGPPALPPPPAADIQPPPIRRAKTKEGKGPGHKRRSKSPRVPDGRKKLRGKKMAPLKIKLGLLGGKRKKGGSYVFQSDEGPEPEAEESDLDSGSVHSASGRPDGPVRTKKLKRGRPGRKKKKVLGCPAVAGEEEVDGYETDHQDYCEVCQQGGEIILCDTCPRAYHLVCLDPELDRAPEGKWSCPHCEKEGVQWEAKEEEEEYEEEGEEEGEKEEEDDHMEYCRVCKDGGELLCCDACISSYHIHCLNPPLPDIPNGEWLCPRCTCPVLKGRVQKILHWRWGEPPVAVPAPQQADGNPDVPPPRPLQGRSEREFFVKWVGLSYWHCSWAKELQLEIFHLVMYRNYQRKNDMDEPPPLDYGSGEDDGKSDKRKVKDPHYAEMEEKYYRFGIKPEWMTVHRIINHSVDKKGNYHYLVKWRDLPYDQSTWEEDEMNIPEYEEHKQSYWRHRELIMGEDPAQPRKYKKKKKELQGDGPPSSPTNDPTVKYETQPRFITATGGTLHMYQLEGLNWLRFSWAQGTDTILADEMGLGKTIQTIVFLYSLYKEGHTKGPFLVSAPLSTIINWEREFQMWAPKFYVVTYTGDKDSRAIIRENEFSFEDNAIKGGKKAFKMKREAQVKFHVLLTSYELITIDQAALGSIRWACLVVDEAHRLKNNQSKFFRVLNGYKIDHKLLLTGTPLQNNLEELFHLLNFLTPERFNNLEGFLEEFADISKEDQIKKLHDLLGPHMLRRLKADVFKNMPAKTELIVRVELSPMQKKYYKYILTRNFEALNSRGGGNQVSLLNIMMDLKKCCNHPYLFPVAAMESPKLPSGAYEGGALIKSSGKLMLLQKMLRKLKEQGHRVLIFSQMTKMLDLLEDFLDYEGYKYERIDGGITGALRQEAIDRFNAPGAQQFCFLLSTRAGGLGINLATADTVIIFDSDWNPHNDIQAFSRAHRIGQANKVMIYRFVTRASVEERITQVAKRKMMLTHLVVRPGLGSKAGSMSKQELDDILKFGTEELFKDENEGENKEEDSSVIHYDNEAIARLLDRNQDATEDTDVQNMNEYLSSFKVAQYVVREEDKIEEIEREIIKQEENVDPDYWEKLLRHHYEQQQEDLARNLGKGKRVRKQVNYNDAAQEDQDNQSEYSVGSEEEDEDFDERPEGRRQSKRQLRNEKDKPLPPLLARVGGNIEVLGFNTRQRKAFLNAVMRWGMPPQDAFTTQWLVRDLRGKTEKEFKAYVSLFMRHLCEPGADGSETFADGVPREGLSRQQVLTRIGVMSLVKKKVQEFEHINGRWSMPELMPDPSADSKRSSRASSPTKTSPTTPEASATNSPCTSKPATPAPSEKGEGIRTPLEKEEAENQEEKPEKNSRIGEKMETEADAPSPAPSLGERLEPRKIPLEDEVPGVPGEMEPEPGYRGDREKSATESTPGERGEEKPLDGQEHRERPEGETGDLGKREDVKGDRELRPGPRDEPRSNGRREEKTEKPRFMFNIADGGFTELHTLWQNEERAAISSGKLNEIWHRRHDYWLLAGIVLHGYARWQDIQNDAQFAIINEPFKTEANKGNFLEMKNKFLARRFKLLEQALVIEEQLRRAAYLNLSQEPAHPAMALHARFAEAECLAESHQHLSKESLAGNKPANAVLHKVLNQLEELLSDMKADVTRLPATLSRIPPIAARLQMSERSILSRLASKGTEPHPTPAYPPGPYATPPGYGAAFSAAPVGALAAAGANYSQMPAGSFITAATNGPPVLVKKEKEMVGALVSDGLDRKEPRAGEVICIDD
inactive: [1] -0.036 | crizotinib -0.128 | [2] 0.068 | [3] 0.079 | duvelisib 0.01 | gandotinib 0.237 | tozasertib 0.23 | [4] 0.14 | doramapimod 0.026 | ispinesib -0.193 | bafetinib 0.01 | [5] 0.004 | nilotinib -0.093 | [6] -0.274 | dasatinib -0.086 | [7] -0.172 | [8] -0.06 | [9] 0.063 | tipifarnib -0.089 | mubritinib -0.058

CCDC9 (UniProt Q9Y3X0)
inactive: [1] -0.046 | crizotinib 0.016 | [2] -0.063 | [3] 0.105 | duvelisib -0.04 | gandotinib 0.194 | tozasertib -0.083 | [4] -0.012 | doramapimod -0.008 | ispinesib -0.215 | bafetinib -0.011 | [5] -0.032 | nilotinib 0.002 | [6] 0.117 | dasatinib 0.072 | [7] 0.028 | [8] -0.046 | [9] -0.05 | tipifarnib -0.004 | mubritinib -0.038

CNOT7 (UniProt Q9UIV1)
UniProt Q9UIV1, sequence (Q9UIV1 whole entry, looked up): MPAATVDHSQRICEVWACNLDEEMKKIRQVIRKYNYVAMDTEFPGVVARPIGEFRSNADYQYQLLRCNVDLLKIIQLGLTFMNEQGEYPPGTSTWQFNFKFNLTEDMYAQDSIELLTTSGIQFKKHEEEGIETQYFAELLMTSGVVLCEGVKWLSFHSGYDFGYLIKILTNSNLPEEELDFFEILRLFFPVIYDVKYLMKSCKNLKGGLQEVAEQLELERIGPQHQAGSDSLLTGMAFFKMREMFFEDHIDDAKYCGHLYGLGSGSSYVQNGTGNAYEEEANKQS
inactive: [1] -0.052 | crizotinib -0.097 | [2] 0.043 | [3] 0.219 | duvelisib 0.069 | gandotinib -0.003 | tozasertib -0.007 | [4] 0.022 | doramapimod 0.07 | ispinesib -0.072 | bafetinib 0.059 | [5] -0.037 | nilotinib -0.077 | [6] -0.057 | dasatinib -0.255 | [7] 0.002 | [8] -0.034 | [9] -0.051 | tipifarnib -0.075 | mubritinib 0.014

CSNK2A2 (UniProt P19784)
UniProt P19784, sequence (P19784 whole entry, looked up): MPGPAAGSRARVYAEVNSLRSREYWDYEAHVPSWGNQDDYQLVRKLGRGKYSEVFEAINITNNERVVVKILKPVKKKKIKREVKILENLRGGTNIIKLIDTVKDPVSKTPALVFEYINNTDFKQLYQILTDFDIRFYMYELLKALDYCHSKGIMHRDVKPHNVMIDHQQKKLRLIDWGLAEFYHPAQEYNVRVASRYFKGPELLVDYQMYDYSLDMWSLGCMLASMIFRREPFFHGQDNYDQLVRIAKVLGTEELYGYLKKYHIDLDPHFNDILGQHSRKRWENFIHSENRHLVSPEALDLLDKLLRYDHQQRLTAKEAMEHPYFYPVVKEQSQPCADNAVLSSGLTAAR
inactive: [1] 0.068 | crizotinib -0.132 | [2] 0.039 | duvelisib 0.032 | gandotinib -0.097 | tozasertib -0.029 | [4] 0.013 | doramapimod 0.007 | ispinesib 0.084 | bafetinib -0.042 | [5] -0.008 | nilotinib -0.009 | [6] 0.016 | dasatinib -0.056 | [7] -0.019 | [8] -0.009 | [9] 0.038 | tipifarnib -0.033 | mubritinib -0.019
active: [3] -0.234

CASP2 (UniProt P42575)
UniProt P42575, sequence (P42575 whole entry, looked up): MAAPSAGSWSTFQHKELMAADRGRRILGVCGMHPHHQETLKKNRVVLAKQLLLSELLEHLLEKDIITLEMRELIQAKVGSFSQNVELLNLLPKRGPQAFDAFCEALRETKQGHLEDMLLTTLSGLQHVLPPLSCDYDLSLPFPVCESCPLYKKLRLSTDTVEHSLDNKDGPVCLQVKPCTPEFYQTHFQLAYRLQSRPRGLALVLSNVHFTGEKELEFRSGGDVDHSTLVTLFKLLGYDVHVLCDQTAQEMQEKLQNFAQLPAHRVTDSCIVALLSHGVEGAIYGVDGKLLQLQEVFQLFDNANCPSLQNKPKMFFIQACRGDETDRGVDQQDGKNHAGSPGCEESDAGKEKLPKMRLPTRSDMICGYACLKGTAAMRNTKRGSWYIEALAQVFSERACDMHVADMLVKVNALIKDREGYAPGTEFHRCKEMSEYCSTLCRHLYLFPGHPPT
inactive: [1] 0.004 | crizotinib -0.062 | [2] 0.023 | [3] -0.002 | duvelisib 0.061 | gandotinib -0.071 | tozasertib 0.083 | [4] 0.05 | doramapimod 0.077 | ispinesib 0.039 | bafetinib 0.041 | [5] -0.035 | nilotinib -0.037 | [6] 0.076 | dasatinib -0.165 | [7] 0.114 | [8] 0.105 | [9] -0.056 | tipifarnib -0.118 | mubritinib 0.006

CLUH, A0A494C0R8
inactive: [1] 0.055 | [2] 0.205 | [3] 0.037 | gandotinib -0.214 | tozasertib -0.11 | [4] -0.031 | doramapimod 0.113 | ispinesib -0.028 | bafetinib 0.016 | [5] -0.445 | nilotinib 0.264 | [6] 0.015 | dasatinib -0.051 | [7] 0 | [8] -0.018 | tipifarnib 0.145 | mubritinib 0.072
active: crizotinib -0.575 | duvelisib 0.646 | [9] 0.532

CDC42BPA isoform 6 (UniProt Q5VT25)
active: crizotinib -0.477 | [3] -0.596 | [6] -0.682
inactive: [1] 0.03 | [2] -0.016 | duvelisib 0.145 | gandotinib -0.148 | tozasertib -0.048 | [4] 0.002 | doramapimod 0.071 | ispinesib -0.049 | bafetinib 0.051 | [5] 0.102 | nilotinib 0.28 | dasatinib -0.254 | [7] 0.135 | [8] 0.036 | [9] 0.008 | tipifarnib -0.185 | mubritinib 0.037

COX20 isoform 2 (UniProt Q5RI15)
UniProt Q5RI15, sequence (Q5RI15 whole entry, looked up): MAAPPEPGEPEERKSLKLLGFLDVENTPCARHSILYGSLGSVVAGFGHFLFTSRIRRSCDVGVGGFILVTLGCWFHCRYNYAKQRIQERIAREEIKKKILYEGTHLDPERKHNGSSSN
inactive: [1] -0.043 | crizotinib 0.063 | [2] -0.098 | [3] 0.01 | duvelisib -0.017 | gandotinib -0.385 | tozasertib 0.022 | [4] -0.001 | doramapimod -0.001 | ispinesib -0.017 | bafetinib -0.072 | [5] -0.241 | nilotinib 0.017 | [6] 0.012 | dasatinib 0.049 | [7] 0.009 | [8] -0.044 | [9] 0.023 | tipifarnib -0.069 | mubritinib -0.092

CHCHD2 (UniProt Q9Y6H1)
UniProt Q9Y6H1, sequence (Q9Y6H1 whole entry, looked up): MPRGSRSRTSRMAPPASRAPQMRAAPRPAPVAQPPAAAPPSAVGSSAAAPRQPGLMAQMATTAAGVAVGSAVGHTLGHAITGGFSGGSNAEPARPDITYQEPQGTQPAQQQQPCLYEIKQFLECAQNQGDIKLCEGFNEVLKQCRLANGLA
inactive: [1] 0 | crizotinib 0.161 | [2] -0.017 | [3] -0.075 | duvelisib 0.097 | gandotinib -0.107 | tozasertib 0.059 | [4] -0.016 | doramapimod -0.037 | ispinesib 0.066 | bafetinib -0.026 | [5] -0.002 | nilotinib 0.037 | [6] 0.029 | dasatinib 0.075 | [7] -0.086 | [8] 0.116 | [9] -0.02 | tipifarnib -0.06 | mubritinib 0.04

CRK (UniProt P46108)
UniProt P46108, sequence (P46108 whole entry, looked up): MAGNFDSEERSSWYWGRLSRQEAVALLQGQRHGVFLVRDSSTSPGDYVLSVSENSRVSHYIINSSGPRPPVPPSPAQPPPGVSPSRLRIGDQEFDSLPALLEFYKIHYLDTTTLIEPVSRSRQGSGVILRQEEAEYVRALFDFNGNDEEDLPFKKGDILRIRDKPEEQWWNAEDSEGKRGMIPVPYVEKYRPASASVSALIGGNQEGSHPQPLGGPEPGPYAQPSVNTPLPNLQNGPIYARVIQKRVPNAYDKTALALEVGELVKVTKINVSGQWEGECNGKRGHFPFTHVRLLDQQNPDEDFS
active: crizotinib -1.02 | bafetinib -0.586 | nilotinib -0.826 | dasatinib -0.883
inactive: [1] 0.043 | [2] 0.008 | [3] -0.064 | duvelisib -0.025 | gandotinib -0.096 | tozasertib -0.254 | [4] 0.058 | doramapimod 0.01 | ispinesib -0.004 | [5] -0.02 | [6] -0.136 | [7] 0.036 | [8] -0.007 | [9] 0.03 | tipifarnib 0.026 | mubritinib 0.075

CPSF7 isoform 3 (UniProt Q8N684)
UniProt Q8N684, sequence (Q8N684 whole entry, looked up): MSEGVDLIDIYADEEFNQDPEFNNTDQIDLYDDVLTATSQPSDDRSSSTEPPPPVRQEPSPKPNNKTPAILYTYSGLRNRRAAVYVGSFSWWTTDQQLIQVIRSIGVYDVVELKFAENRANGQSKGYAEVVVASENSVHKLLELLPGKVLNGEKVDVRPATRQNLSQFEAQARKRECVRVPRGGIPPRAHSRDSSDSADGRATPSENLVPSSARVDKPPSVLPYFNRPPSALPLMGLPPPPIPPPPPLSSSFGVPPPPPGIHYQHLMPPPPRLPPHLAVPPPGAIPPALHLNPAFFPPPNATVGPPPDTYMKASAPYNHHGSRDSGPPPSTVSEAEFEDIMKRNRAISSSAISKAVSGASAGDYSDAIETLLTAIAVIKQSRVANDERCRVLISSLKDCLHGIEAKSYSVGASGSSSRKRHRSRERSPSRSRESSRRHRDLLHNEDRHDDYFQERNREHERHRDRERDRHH
active: [6] -0.552
inactive: [1] -0.016 | crizotinib 0.013 | [2] 0.026 | [3] -0.05 | duvelisib 0.017 | gandotinib -0.004 | tozasertib -0.012 | [4] 0.018 | doramapimod -0.014 | ispinesib 0.09 | bafetinib 0.07 | [5] -0.107 | nilotinib 0.028 | dasatinib 0.012 | [7] 0.044 | [8] 0.003 | [9] -0.027 | tipifarnib -0.048 | mubritinib -0.048

CHMP4B (UniProt Q9H444)
UniProt Q9H444, sequence (Q9H444 whole entry, looked up): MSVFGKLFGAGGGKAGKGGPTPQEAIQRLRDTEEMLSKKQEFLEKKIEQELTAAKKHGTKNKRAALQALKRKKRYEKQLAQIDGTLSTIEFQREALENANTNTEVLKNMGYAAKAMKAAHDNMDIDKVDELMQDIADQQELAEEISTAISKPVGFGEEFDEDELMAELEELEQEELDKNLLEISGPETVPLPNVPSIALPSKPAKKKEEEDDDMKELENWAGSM
inactive: [1] -0.067 | crizotinib -0.036 | [2] -0.011 | [3] -0.022 | duvelisib -0.004 | gandotinib -0.075 | tozasertib -0.037 | [4] -0.014 | doramapimod 0.005 | ispinesib -0.008 | bafetinib -0.078 | [5] 0.061 | nilotinib -0.027 | [6] 0.007 | dasatinib 0.017 | [7] -0.023 | [8] 0.012 | [9] -0.013 | tipifarnib 0.053 | mubritinib 0.051

CD151 (UniProt P48509)
UniProt P48509, sequence (P48509 whole entry, looked up): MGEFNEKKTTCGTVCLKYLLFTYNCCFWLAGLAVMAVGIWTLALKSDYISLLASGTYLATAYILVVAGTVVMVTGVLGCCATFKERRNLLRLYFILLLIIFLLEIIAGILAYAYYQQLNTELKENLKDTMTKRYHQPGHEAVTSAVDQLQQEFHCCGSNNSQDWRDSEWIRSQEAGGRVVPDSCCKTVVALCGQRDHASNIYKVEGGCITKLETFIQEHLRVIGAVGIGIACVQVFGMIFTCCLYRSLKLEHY
inactive: [1] -0.151 | crizotinib 0.208 | [2] 0.07 | [3] -0.089 | duvelisib 0.138 | gandotinib -0.19 | tozasertib -0.04 | [4] -0.043 | doramapimod -0.056 | ispinesib 0.068 | bafetinib 0.135 | [5] 0.015 | nilotinib -0.072 | [6] 0.157 | dasatinib 0.063 | [7] 0.019 | [8] 0.025 | [9] -0.002 | tipifarnib -0.076 | mubritinib -0.092

CAVIN1 (UniProt Q6NZI2)
inactive: [1] -0.023 | crizotinib -0.046 | [2] -0.34 | [3] 0.174 | duvelisib -0.131 | gandotinib 0.145 | tozasertib 0.058 | [4] 0.06 | doramapimod 0.135 | ispinesib 0.067 | bafetinib 0.114 | [5] 0.004 | nilotinib -0.047 | [6] 0.104 | dasatinib -0.001 | [7] -0.11 | [8] -0.157 | [9] -0.204 | tipifarnib 0.125 | mubritinib -0.067
